This is part of a sample that, as a whole, favours compounds with a hit. Of some 79,000 tested, about 15% had one in any assay. A number with no mark means an inactive call. Active and inactive are the calls of the source. Cut-off read from the data, not from the text of the source: active = growth inhibition above about 70%; inactive = the rest.

The first assay is described as follows: NCI Yeast Anticancer Drug Screen. Data for the bub3 strain (AID 167). To be noted: S. cerevisiae bub3 mutant strain, at 5.0 µM (retest, dose inferred, filed as 0.5), stronger effect = higher value. The gist of the method: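 Mutant yeast screening strain plus compound; vehicle-treated cultures serve as the 0% inhibition reference.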
Regarding `CC1=CC(C)(C)Nc2cc(N)ccc21`, the growth inhibition was -74%.

`Fc1ccc2nncc(SCc3ccccc3)c2c1`: the growth inhibition was 2%. On the same count and under the same terms, for `CN(C)c1ccc(-c2c(C#N)c(-c3ccccc3)n(NS(=O)(=O)c3ccccc3)c(=O)c2C#N)cc1` the value was 54%. Still for that read-out and setting: for `Cc1cc(N2C(=O)CCSC2=S)ccc1Cl` the value was 45%. The same measure, in the same setting: for `C=C(c1ccccc1)[P+](c1ccccc1)(c1ccccc1)c1ccccc1` the value was 92% (active). With `Cc1cc(Br)c2ccccc2c1N`, the growth inhibition was 1%. The same measure, in the same setting: under `CC1C[N+](C)(C)C(C)C(=O)C1(c1ccccc1)c1ccccc1` (stereo not given) stands -4%; under `CC(=O)N(C1=CC(=O)c2ccccc2C1=O)c1ccc(C)cc1`, 37%. As to `CC(c1ccccc1)n1c2ccccc2c2c(N)ncnc21` (stereo not given), the growth inhibition is 13%.

In the case of `CC(=O)O/N=C1/CCC2C3CC=C4CC(OC(C)=O)CCC4(C)C3CCC12C` (stereo not given), the growth inhibition was -7%.

Regarding `c1cc(CCSSCCc2ccncc2)ccn1`, the growth inhibition is 1%. On the same count and under the same terms, for `CC1=C(C(=O)Nc2cc(C)ccc2C)C(c2cccc([N+](=O)[O-])c2)C(C(=O)Nc2cc(C)ccc2C)=C(C)N1` the value was 17%; for `ClC1=CC(Cl)=C2N=C(C(Cl)(Cl)Cl)N=C3N=C(C(Cl)(Cl)Cl)N=C1N32`, 21%. The same measure, in the same setting: for `C[n+]1c(-c2ccc(/C=N/Nc3n[nH]c(=S)n3/N=C/c3ccc(-c4cn5ccsc5[n+]4C)cc3)cc2)cn2ccsc21` the value was -29%. Turning to `CC1(C)OC(=O)C(=NNc2ccccc2[N+](=O)[O-])C(=O)O1`, the growth inhibition was 3%.

Take `CC(CCCOC(c1ccccc1)(c1ccccc1)c1ccccc1)OC(=O)Nc1ccccc1` (stereo not given): the growth inhibition is 69%. On the same count and under the same terms, under `CCN(CC)c1ccc2nc3ccc(N(CC)CC)cc3[n+](-c3ccccc3)c2c1` stands 98% (active). Same read-out and setting: under `CC1OC(C)C(O)C2=C1C(=O)c1ccccc1C2=O` (stereo not given) stands 14%. Still for that read-out and setting: under `CCCCCCCCCCCCS(=O)(=O)CC(Br)C(=O)c1ccco1` (stereo not given) stands 43%. Turning to `NC(=O)NOCC1NC(=O)NC1=O` (stereo not given), the growth inhibition was -3%.

As for `O=C(O)C1C(=O)OC2CCCCC21` (stereo not given), the growth inhibition was 0%. Same read-out and setting: for `C=CCNC(=S)N/N=C(\CCC)c1ccccn1` the value was 98% (active); for `Nc1ccc2c(c1)S(=O)(=O)c1cc(N)ccc1-2`, 22%; for `CN1C(=O)c2cccc3cc([N+](=O)[O-])cc(c23)C1=O`, 3%.

In the case of `C/C(=N\NC(=S)NC12CC3CC(CC(C3)C1)C2)c1ccccn1`, the growth inhibition was 0%.

Staying with this assay, now noted: S. cerevisiae bub3 mutant strain, at 50.0 µM (retest, dose inferred, filed as 5.0), stronger effect = higher value.
`Cc1ccccc1N1C(=O)C(=O)c2cccc(C)c21`: the growth inhibition was 99% (active). Consider `Nc1n[nH]c(=O)c2cccnc12`, for which the growth inhibition was -4%. For `CCCCNCCCNCCCNC(=O)c1csc(-c2csc(CCNC(=O)C(NC(=O)C(C)C(O)C(C)NC(=O)C(NC(=O)c3nc(C(CC(N)=O)NCC(N)C(N)=O)nc(N)c3C)C(OC3OC(CO)C(O)C(O)C3OC3OC(CO)C(O)C(OC(N)=O)C3O)c3cnc[nH]3)C(C)O)n2)n1` (stereo not given), the growth inhibition is 98% (active). Same read-out and setting: for `c1ccc(-c2ccc(-c3cnc(-c4ccc(-c5ccccc5)cc4)o3)cc2)cc1` the value was 31%.

For `CN(C)C=Nc1ccc2nonc2c1`, the growth inhibition was 13%.

For `COC(=O)C(CCC(=O)Cc1ccccc1)N1C(=O)c2ccccc2C1=O` (stereo not given), the growth inhibition is 86% (active).

With `O=S(=O)(Nc1ccccc1)c1ccccc1CC(O)(c1ccccc1)c1ccccc1`, the growth inhibition is 90% (active). Still for that read-out and setting: under `O=C1OC(=O)C2C=CC=CC12` (stereo not given) stands 2%. Consider `CCOC(=O)N/N=C/c1ccc([N+](=O)[O-])o1`, for which the growth inhibition is 77% (active). Consider `CN=C(N)N/N=C(\C)c1ccc2c(ccc3ccccc32)c1`, for which the growth inhibition was 99% (active). Same read-out and setting: for `O=C(C(/C=N/C(=S)NCc1ccccc1)=C(/O)c1ccccc1)c1ccccc1` the value was 97% (active); for `Cc1nc(Nc2ccc(Cl)cc2)sc1C(=O)Nc1cccc2c(=O)[nH][nH]c(=O)c12`, 11%. Still for that read-out and setting: for `Cc1c2ccccc2c(C)c2c1cc(F)c1ccccc12` the value was 90% (active); for `CC1=C(C(=O)Nc2ccccc2)C(c2cc(Cl)cc(Cl)c2)C(C(=O)Nc2ccccc2)=C(C)N1`, -11%; for `O=[N+]([O-])/C(Br)=C\c1ccc([N+](=O)[O-])cc1`, 99% (active).

On to `CC1=CC(C)(C)Nc2cc(N)ccc21`, for which the growth inhibition was -85%. Same read-out and setting: for `Fc1ccc2nncc(SCc3ccccc3)c2c1` the value was 97% (active). Still for that read-out and setting: for `CN(C)c1ccc(-c2c(C#N)c(-c3ccccc3)n(NS(=O)(=O)c3ccccc3)c(=O)c2C#N)cc1` the value was 51%.

As to `Cc1cc(N2C(=O)CCSC2=S)ccc1Cl`, the growth inhibition is 71% (active). On the same count and under the same terms, under `C=C(c1ccccc1)[P+](c1ccccc1)(c1ccccc1)c1ccccc1` stands 99% (active); under `Cc1cc(Br)c2ccccc2c1N`, 22%; under `CC1C[N+](C)(C)C(C)C(=O)C1(c1ccccc1)c1ccccc1` (stereo not given), -2%.

`CC(=O)N(C1=CC(=O)c2ccccc2C1=O)c1ccc(C)cc1`: the growth inhibition is 94% (active). Still for that read-out and setting: under `CC(c1ccccc1)n1c2ccccc2c2c(N)ncnc21` (stereo not given) stands 100% (active); under `CC(=O)O/N=C1/CCC2C3CC=C4CC(OC(C)=O)CCC4(C)C3CCC12C` (stereo not given), 74% (active).

With `c1cc(CCSSCCc2ccncc2)ccn1`, the growth inhibition is 98% (active). Still for that read-out and setting: for `CC1=C(C(=O)Nc2cc(C)ccc2C)C(c2cccc([N+](=O)[O-])c2)C(C(=O)Nc2cc(C)ccc2C)=C(C)N1` the value was 74% (active); for `ClC1=CC(Cl)=C2N=C(C(Cl)(Cl)Cl)N=C3N=C(C(Cl)(Cl)Cl)N=C1N32`, 94% (active); for `C[n+]1c(-c2ccc(/C=N/Nc3n[nH]c(=S)n3/N=C/c3ccc(-c4cn5ccsc5[n+]4C)cc3)cc2)cn2ccsc21`, 98% (active).

Consider `CC1(C)OC(=O)C(=NNc2ccccc2[N+](=O)[O-])C(=O)O1`, for which the growth inhibition was 21%. Still for that read-out and setting: under `CC(CCCOC(c1ccccc1)(c1ccccc1)c1ccccc1)OC(=O)Nc1ccccc1` (stereo not given) stands 69%; under `CCN(CC)c1ccc2nc3ccc(N(CC)CC)cc3[n+](-c3ccccc3)c2c1`, 98% (active).

For `CC1OC(C)C(O)C2=C1C(=O)c1ccccc1C2=O` (stereo not given), the growth inhibition is 87% (active).

For `CCCCCCCCCCCCS(=O)(=O)CC(Br)C(=O)c1ccco1` (stereo not given), the growth inhibition is 95% (active). On the same count and under the same terms, under `NC(=O)NOCC1NC(=O)NC1=O` (stereo not given) stands -3%; under `O=C(O)C1C(=O)OC2CCCCC21` (stereo not given), -3%; under `C=CCNC(=S)N/N=C(\CCC)c1ccccn1`, 95% (active). On the same count and under the same terms, for `Nc1ccc2c(c1)S(=O)(=O)c1cc(N)ccc1-2` the value was 27%. Still for that read-out and setting: for `CN1C(=O)c2cccc3cc([N+](=O)[O-])cc(c23)C1=O` the value was 88% (active); for `C/C(=N\NC(=S)NC12CC3CC(CC(C3)C1)C2)c1ccccn1`, 97% (active).

(Values after PubChem BioAssay (NCI).)
